In the library only some 7.1% were active in any assay of this set; here they are far more common.
ATXN2 expr inh = reduces ATXN2 reporter expression in HEK-293 cells | HEK-293 ATXN2-luciferase reporter, luminescence, 24 h | Potency, µM (highest dose often 57 µM), hits mostly inhibitors | hit rate 0.72% among 360,000; also: nearly all actives have a fitted effect of over 55% in size
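ATXN2-luciferase reporter cells (luciferase flanked by upstream and downstream ATXN2 gene portions) were treated 24 h at 37 °C with compounds at up to 57 uM. SteadyGlo luminescence gave expression; GF-AFC fluorescence gave viability.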
SW480 rerep = inducers of DNA re-replication in SW480 colon cancer cells | Potency, µM (series often up to 46.1 µM), usual class: activators | SW480 DNA re-replication, Hoechst DNA content imaging, 48 h | hit rate 1.8% among 340,000; also: nearly all actives have a fitted effect of over 55% in size
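Image-based read-out: total Hoechst fluorescence of nuclei (405 nm excitation, 500-530 nm emission), with hits raising the fraction of high-intensity nuclei. SW480 colon cells incubated 48 hr with compounds at 37 C.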
PINK1 modulator = changes PINK1 expression; PINK1 immunofluorescence, high-content cytometry, 24 h; Potency, µM (highest dose often 76.6 µM), most hits filed as activators; hit rate 0.2% among 410,000; AID 624263; active = well fitted activation curve with a large enough effect; inconclusive = small, poorly fitted or top-dose-only effect; cell line not stated here; also: nearly all actives have a fitted effect of over 65% in size
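Fluorescence from anti-PINK1 antibody, together with nuclear and cell stains, was scanned on a laser-scanning cytometer. Before staining, stable-line cells were incubated 24 hours with compounds at 5 concentrations; primary antibody 12 h at 10 degrees C.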
IL-1B inflam inh = inhibitors of inflammasome signaling (IL-1 beta secretion). THP-1 LPS/ATP IL-1B secretion, AlphaLISA, 16 h; stronger effect = lower value. hit rate 4.7% among 360,000. AID 743279. activity change, % at 57.5 µM; in the data active = activity change below about -50%; inconclusive = mostly about -30% to -49%
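Secreted IL-1B measured by AlphaLISA bead assay after 16 h compound exposure of THP-1 cells; compounds (final up to 57.5 uM) added 1 h before LPS (250 ng/mL) and ATP (1.25 mM) stimulation; lower signal means less secretion.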
S2 tox = cell viability loss in ATXN counter-screen; S2 cells (HEK-293 line with an ATXN2-luciferase reporter) viability, CellTiter-Fluor protease fluorescence, 24 h; Potency, µM (top dose mostly 56.7 µM), usual class: cytotoxic; hit rate 0.49% among 400,000; AID 651635; also: nearly all actives have a fitted effect of over 40% in size
MCF10A rerep = DNA re-replication induction in MCF 10a cells. MCF 10A DNA re-replication, Hoechst nuclear intensity, 48 h. Potency, µM (highest dose often 46.1 µM), hits mostly activators. hit rate 2.9% among 350,000; also: nearly all actives have a fitted effect of over 50% in size
Large screens that a line does not name were inactive; ! = not active in a repeat. Unless noted, calls follow the shape of the dose curve; as a rule, active = well fitted curve in the direction sought with a large enough effect; inconclusive = small, poorly fitted or top-dose-only effect, or another doubt; inactive = no such curve, though single readings can be large; an effect the other way counts as inactive or inconclusive.

CCOC(=O)NC(C)(C)Cc1ccc(Cl)cc1	none (no result: SW480 rerep, PINK1 modulator, IL-1B inflam inh, MCF10A rerep)
Oc1ccc(O)c2c1C1(Cl)C(Cl)=C(Cl)C2(Cl)C1(Cl)Cl	ATXN2 expr inh inconclusive, SW480 rerep inconclusive, IL-1B inflam inh -60.7, S2 tox inconclusive, MCF10A rerep 16.4µM
ClCCN(CCCl)c1ccc(/C=C/c2sc3ccccc3[n+]2CCCCI)cc1	none (no result: ATXN2 expr inh, SW480 rerep, IL-1B inflam inh, S2 tox, MCF10A rerep)
Cc1c(C=C2C(=O)NC(=O)NC2=O)c(=O)n(-c2ccccc2)n1C	none
COC(=O)C1=C(c2cc3ccccc3s2)C[C@@H]2CC[C@H]1N2C(=O)N1CCCCC1	SW480 rerep inconclusive, S2 tox inconclusive, MCF10A rerep 18.4µM
COc1cccc2c1O[C@H]1C(=O)CC[C@H]3CN(C)CCC231 (stereo not given in full)	none (no result: IL-1B inflam inh)
CC[C@@H](C)[C@H](C(CC(=O)N1CCCC1[C@@H](OC)[C@H](C)C(=O)N[C@H](Cc1ccccc1)c1nccs1)OC)N(C)C(=O)[C@H](NC(=O)[C@@H](C(C)C)N(C)C)C(C)C (stereo not given in full)	SW480 rerep 0.082µM, S2 tox inconclusive
O=C1C=CC2C3C(=O)N(c4ccccc4)C(=O)C3C1N2Cc1ccccc1 (stereo not given)	ATXN2 expr inh inconclusive, SW480 rerep 3.66µM, IL-1B inflam inh -96.9, S2 tox 5.97µM, MCF10A rerep inconclusive
CCN1C[C@]2(OC(=O)c3ccccc3NC(C)=O)CC[C@H](OC)[C@@]34[C@H]5CC6[C@@H](OC)C[C@](O)(C(C[C@@H]23)[C@@H]14)[C@@]5(O)[C@@H]6OC	none (no result: SW480 rerep, PINK1 modulator, IL-1B inflam inh, S2 tox, MCF10A rerep)
O=C(O)c1cccc2nc3ccccc3nc12	SW480 rerep 8.2µM, S2 tox inconclusive
C[C@]12CC[C@@H]3c4cc(O)c(O)cc4CC[C@H]3[C@@H]1CC[C@@H]2O	SW480 rerep inconclusive, S2 tox inconclusive, MCF10A rerep 25.9µM
Cc1ccc(C2C(=O)NC(=O)NC2=O)cc1	SW480 rerep 18.4µM
O=C(NCCc1ccc(F)cc1)C(=O)NCC(c1cccs1)S(=O)(=O)c1ccc(Cl)cc1 (stereo not given)	ATXN2 expr inh inconclusive, S2 tox inconclusive (no result: SW480 rerep, IL-1B inflam inh, MCF10A rerep)
Cc1nn(-c2ccccc2)c(Cl)c1C1C(C#N)=C(N)Oc2c1c(=O)oc1ccccc21 (stereo not given)	none
COC(=O)C1=C(c2ccc(Cl)c(C(F)(F)F)c2)C[C@@H]2CC[C@H]1N2C(=O)NC1CCCCC1	SW480 rerep inconclusive, PINK1 modulator inconclusive, IL-1B inflam inh -52.4, S2 tox inconclusive, MCF10A rerep inconclusive
Cc1ccc(NC(=O)c2cc(S(=O)(=O)N3CCOCC3)c(Cl)cc2Cl)cc1	ATXN2 expr inh inconclusive, S2 tox inconclusive (no result: SW480 rerep, IL-1B inflam inh, MCF10A rerep)
OC[C@H]1OC(O)C[C@@H](O)[C@@H]1O (stereo not given in full)	none
NC(=O)c1cn(C2OC(CO)C(O)C2O)c2ncnc(N)c12 (stereo not given)	ATXN2 expr inh 0.282µM!, SW480 rerep 0.058µM, IL-1B inflam inh -80.7!, MCF10A rerep inconclusive (no result: S2 tox)
Cc1ccc([C@@H]2CC(=O)[C@@H]3CN(S(=O)(=O)c4ccccc4C)[C@H](c4ccc(Cl)cc4)C[C@@H]3N2S(=O)(=O)c2ccc(C)cc2)cc1	S2 tox inconclusive (no result: SW480 rerep, MCF10A rerep)
COC(=O)C1=C(c2ccc(Cl)c(C(F)(F)F)c2)C[C@@H]2CC[C@H]1N2C(=O)NCc1ccco1	IL-1B inflam inh -65.1, S2 tox inconclusive
CC(C)(O)C1C2OC(=O)C1[C@]1(O)C[C@H]3O[C@]34C(=O)O[C@H]2[C@]14C (stereo not given in full) (tested in a mixture with another compound)	none (no result: ATXN2 expr inh, PINK1 modulator, IL-1B inflam inh, S2 tox)
COc1ccc(-c2ccc3c(c2)CN(C(=O)NC2CCCCC2)Cc2cnnn2-3)cc1	IL-1B inflam inh -52.8, S2 tox inconclusive (no result: SW480 rerep, MCF10A rerep)
NC(=O)c1ncn(C2OC(CO)C(O)C2O)n1 (stereo not given)	none (no result: ATXN2 expr inh, IL-1B inflam inh, S2 tox)
COc1ccc2c3c1O[C@H]1C(=O)CC[C@H]4[C@@H](C2)N(C)CC[C@]314	SW480 rerep inconclusive, IL-1B inflam inh -88.7
Cc1ccc(N2C(=O)CC(=O)NC2=O)cc1	none
COC(=O)C1=C(c2cc3ccccc3s2)C[C@@H]2CC[C@H]1N2C(=O)N1CCC(O)CC1	none
COC(=O)C1=C(c2ccc(Cl)c(C(F)(F)F)c2)C[C@@H]2CC[C@H]1N2C(=O)NCCO	none
COC(=O)C1=C(c2cc3ccccc3o2)C[C@@H]2CC[C@H]1N2C(=O)NCCNC(C)=O	none
O=C(NCCCl)Nc1ccccc1NS(=O)(=O)c1cccs1	S2 tox inconclusive
COC(=O)C1=C(c2ccc(Cl)c(C(F)(F)F)c2)C[C@@H]2CC[C@H]1N2C(=O)NCCOc1ccccc1	ATXN2 expr inh inconclusive, PINK1 modulator inconclusive, IL-1B inflam inh -80.8, S2 tox inconclusive
Cc1nn(-c2ccccc2)c2c1C(c1ccc(F)cc1F)C(C#N)=C(N)O2 (stereo not given)	PINK1 modulator 11.2µM, MCF10A rerep inconclusive
N#Cc1cn(C2OC(CO)C(O)C2O)c2ncnc(N)c12 (stereo not given)	ATXN2 expr inh inconclusive, IL-1B inflam inh -108.2, S2 tox inconclusive
c1ccc2nc3ccccc3nc2c1	MCF10A rerep inconclusive
O=C(NCC1=C(c2cccc3ccccc23)C[C@@H]2CC[C@H]1N2Cc1ccco1)c1ccc([N+](=O)[O-])cc1	ATXN2 expr inh inconclusive, IL-1B inflam inh -61.5, S2 tox 14.1µM (no result: SW480 rerep, MCF10A rerep)
c1cc2c3c(cccc3c1)CC2	none (no result: ATXN2 expr inh, SW480 rerep, IL-1B inflam inh, S2 tox, MCF10A rerep)
COC(=O)C1=C(c2cc3ccccc3s2)C[C@@H]2CC[C@H]1N2C(=O)NC1CCCCC1	ATXN2 expr inh inconclusive, SW480 rerep inconclusive, S2 tox inconclusive, MCF10A rerep 20.6µM
COc1ccc(CC2C(=O)NC(C)C(=O)N(C)C3C(=O)N(C)C(Cc4ccc(O)c(c4)Oc4ccc(cc4)C3O)C(=O)NC(C)C(=O)NC(C)C(=O)N2C)cc1 (stereo not given)	ATXN2 expr inh 0.0844µM, SW480 rerep inconclusive, IL-1B inflam inh -100.8, S2 tox inconclusive, MCF10A rerep 0.259µM
O=C(O)c1ccccc1NS(=O)(=O)c1cccc(N=Nc2c(O)[nH]c(=S)[nH]c2=O)c1	S2 tox inconclusive
O=C1NC(=O)C(=Cc2c(Cl)cccc2Cl)C(=O)N1	SW480 rerep inconclusive, IL-1B inflam inh -58.4, MCF10A rerep inconclusive
COC(=O)C1=C(c2cc3ccccc3o2)C[C@@H]2CC[C@H]1N2C(=O)NC(C)C	SW480 rerep 10.3µM
CCOc1ccc(C2c3c(-c4ccccc4O)n[nH]c3C(=O)N2Cc2ccncc2)cc1 (stereo not given)	S2 tox inconclusive (no result: SW480 rerep, IL-1B inflam inh, MCF10A rerep)
Oc1ccccc1Cl	MCF10A rerep inconclusive
COP(N)(=O)SC (stereo not given)	none (no result: ATXN2 expr inh, SW480 rerep, IL-1B inflam inh, S2 tox, MCF10A rerep)

High-throughput results as filed in PubChem BioAssay.
